Source: PubChem (National Center for Advancing Translational Sciences (NCATS))
Sampled rows, rich in hits. Any-hit rate of the full collection: about 9.2%.
ELG1 repair inh = inhibitors of ELG1-dependent DNA repair in HEK293T cells. Potency, µM (doses to about 46.1 µM), most hits filed as inhibitors. 330,000 compounds, 2.3% hits. AID 504467. HEK293T ELG1-luciferase reporter, luminescence, 16 h; DNA damage induced by 5-fluorouridine; note: nearly all actives have a fitted effect of over 55% in size
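5-Fluorouridine DNA damage + compound/DMSO, 2,000 cells/well, 16 h, 37 °C/5% CO2. ONE-Glo, 30 min RT, luminescence. Readout = decrease in reporter signal.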
ELG1 genotox = genotoxicity induction in ELG1-luciferase HEK293T cells; HEK293T ELG1-luciferase reporter, luminescence, 16 h; Potency, µM (titrated, usually from 46 µM), hits mostly activators; 330,000 compounds, 1.3% hits; AID 504466; note: nearly all actives have a fitted effect of over 60% in size
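ELG1-luciferase HEK293T cells, 2,000/well; compound pinned in; 16 hr, 37 °C, 5% CO2; ONE-Glo, 30 min RT; luminescence on CCD imager.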
NPC1 prom act = activators of NPC1 promoter; Huh7 NPC1 promoter luciferase reporter, 24 h; AID 485313; 320,000 compounds, 2.4% hits; Potency, µM (highest dose often 9.22 µM), usual class: activators; note: nearly all actives have a fitted effect of over 60% in size
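Luciferase expression driven by the NPC1 promoter was measured in stably transfected Huh7 cells after a 24 h compound incubation, using a luciferase reagent and a luminescence read.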
SMN2 splice up = increases expression of the SMN2 splice variant | HEK293 SMN2-luciferase splicing reporter, luminescence, 30-36 h | Potency, µM (top dose mostly 46.1 µM), hits mostly activators | 210,000 compounds, 2.8% hits | AID 1458; note: nearly all actives have a fitted effect of over 55% in size
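qHTS luciferase splicing reporter: luminescence rises when SMN2 exon 7 is included in transfected HEK293 cells. Compound exposure lasted 30-36 h at 37C, with 4.5 mM final sodium butyrate as control, followed by a ONE-Glo read.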
Rab9 prom act = Rab9 promoter activation | Huh7 Rab9 promoter-luciferase reporter, luminescence, 24 h | Potency, µM (doses to about 9.22 µM), most hits filed as activators | 320,000 compounds, 2.8% hits | AID 485297; note: nearly all actives have a fitted effect of over 60% in size
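Steps: seed 1500 Huh7 Rab9-luc cells per well, rest 2 h at 37 °C; add compound in DMSO; incubate 24 h; add luciferase reagent, 10 min ambient; read luminescence.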
FLuc modulator = inhibits or activates purified firefly luciferase, miR-21 counter-screen | P08659 | purified FLuc, Km substrates, luminescence inhibition | Potency, µM (titrated, usually from 57.5 µM), usual class: inhibitors | 360,000 compounds, 6.9% hits; note: nearly all actives have a fitted effect of over 55% in size
Target sequence (P08659 whole entry, looked up): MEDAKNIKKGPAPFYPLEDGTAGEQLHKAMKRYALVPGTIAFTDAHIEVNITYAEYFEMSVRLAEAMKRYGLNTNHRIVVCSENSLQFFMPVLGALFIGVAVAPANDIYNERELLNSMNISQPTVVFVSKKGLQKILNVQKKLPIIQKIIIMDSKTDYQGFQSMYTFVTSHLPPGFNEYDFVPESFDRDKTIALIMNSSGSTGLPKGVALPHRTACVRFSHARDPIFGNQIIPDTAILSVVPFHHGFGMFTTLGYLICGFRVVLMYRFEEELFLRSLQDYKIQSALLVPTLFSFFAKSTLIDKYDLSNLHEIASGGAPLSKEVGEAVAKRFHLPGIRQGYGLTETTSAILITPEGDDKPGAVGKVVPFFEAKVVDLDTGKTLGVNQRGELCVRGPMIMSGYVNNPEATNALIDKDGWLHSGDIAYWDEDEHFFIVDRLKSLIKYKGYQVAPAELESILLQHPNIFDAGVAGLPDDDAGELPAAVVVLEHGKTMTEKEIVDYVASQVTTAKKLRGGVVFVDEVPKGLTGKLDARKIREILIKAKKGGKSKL
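Purified P. pyralis luciferase, 10 nM final, with Km-level 10 uM D-luciferin and 10 uM ATP in 50 mM Tris acetate pH 7.5, 10 mM Mg acetate, 0.01% Tween-20, 0.05% BSA; 6-point qHTS titration about 60 µM downward; luminescence read.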
A number is an active result; - = inactive; ? = inconclusive; . = no result given. Calls come from the whole dose curve; as a rule, active = well fitted curve in the direction sought with a large enough effect; inconclusive = small, poorly fitted or top-dose-only effect, or another doubt; inactive = no such curve, though single readings can be large; an effect the other way counts as inactive or inconclusive.

SMILES	ELG1 repair inh	ELG1 genotox	NPC1 prom act	SMN2 splice up	Rab9 prom act	FLuc modulator
CN(C)c1ccc(C=Nc2ccc(N(C)C)cc2)cc1	?	?	-	-	-	8.5µM
COc1ccc(NC(=O)c2cc(-c3ccco3)nc3ccccc23)cc1S(=O)(=O)N1CCOCC1	10µM	-	-	.	-	?
CCN(C(=O)CN1CCN(S(=O)(=O)c2cc(Cl)ccc2Cl)CC1)c1c(N)n(Cc2ccccc2)c(=O)[nH]c1=O	-	-	-	-	-	-
COc1ccccc1C(=O)NNC(=O)c1ccc(F)cc1	?	?	-	11µM	?	?
CC(C)(C)c1ccc(Cn2c(=O)cnc3ccccc32)cc1	-	?	-	.	-	15µM
Cc1nc2nc(SCC(=O)C(C)(C)C)[nH]c2cc1Br	-	-	-	-	-	-
CC(=O)Nc1nc(-c2ccc3c(c2)CCN3S(C)(=O)=O)cs1	?	?	?	10µM	2.51µM	21.3µM
Cc1ccc(NC(=O)C(=O)N2CCCC2)cc1Cl	?	?	3.2µM	10µM	2.8µM	2.1µM
Clc1ccc(-n2ncc3c(NCCCn4ccnc4)ncnc32)cc1	?	8.2µM	?	-	?	11µM
COc1ccccc1N1CCN(C(=O)CSc2ccccc2)CC1	?	?	-	-	?	?
CCCCOC(=O)/C(C#N)=C\c1ccc(-c2ccc(Cl)cc2)o1	.	.	.	-	.	?
Cn1c(O)c(N=Nc2ccc(F)cc2)c2ccccc21	-	-	-	-	-	?
O=C(COc1ccc(F)cc1)Nc1ccccc1C(=O)OCc1cc(=O)n2nc(C3CC3)sc2n1	.	.	.	.	.	-
CCOCCCNC(=O)Cn1ncc2c([nH]c3ccc(C)cc32)c1=O	.	.	.	.	.	-
COc1cccc(/C=C/c2ccccn2)c1O	?	7.3µM	1.3µM	.	2.8µM	3µM
COc1ccc(S(=O)(=O)N2CCOCC2)cc1NC(=O)c1c(-c2ccccc2)noc1C	?	-	-	.	-	-
CC(C)(C)NC(=O)CSc1nc2ccc(NC(=O)CSc3nnnn3Cc3ccccc3)cc2s1	2.9µM	-	-	-	-	?
Cc1ccc(CS(=O)Cc2ccc(C(=O)NCc3ccc(OC(C)C)cc3)o2)cc1 (configuration not stated)	7.3µM	-	-	.	-	-
CCOc1ccc(/C=C2/Sc3ccc(C(=O)N4CCN(C(=O)c5ccco5)CC4)cc3N(C)C2=O)cc1OC	21µM	-	-	-	-	-
Cn1nc(C(=O)NCc2cccc(F)c2)cc1C(=O)NCc1cccc(F)c1	12µM	-	-	.	-	-
COc1ccc(/C=N/Nc2cc(C)nc(-n3nc(C)cc3C)n2)cc1	8.2µM	-	-	-	-	17µM
CCN(c1ccccc1)S(=O)(=O)c1cccc(C(=O)NCCOc2ccccc2OC)c1	?	-	-	.	-	-
COC(=O)c1c(-c2ccccc2)csc1NC1=NS(=O)(=O)c2ccccc21	?	?	-	0.562µM	2.51µM	0.601µM
Cc1cc(C(F)(F)F)nc(SCC(=O)c2cccc([N+](=O)[O-])c2)n1	-	-	-	-	-	-
CC(CNC(=O)c1ccc(Cn2c(SCc3ccccc3)nc3cccnc32)cc1)c1ccccc1 (configuration not stated)	.	.	.	.	.	4.8µM
SMILES	ELG1 repair inh	ELG1 genotox	NPC1 prom act	SMN2 splice up	Rab9 prom act	FLuc modulator
Cc1cc(C(=O)N/N=C/c2ccccc2Br)no1	?	-	-	-	-	21µM
O=C(Nc1nc(-c2ccc3c(c2)OCCO3)cs1)C1CCCC1	?	?	?	11µM	2.2µM	7.6µM
COc1ccccc1N/C=C/c1onc(C)c1[N+](=O)[O-]	?	?	1µM	1.1µM	0.4µM	0.3µM
CC(C)CN1C(=O)c2ccc(NC(=O)c3cccs3)cc2C1=O	?	-	-	-	?	9.53µM
CS(=O)(=O)N1CCN(C(=O)c2cc(-c3cccs3)nc3ccccc23)CC1	16µM	-	-	-	-	?
COc1cc(NC(=O)c2cc(C)nc3ccccc23)cc(OC)c1OC	-	-	-	-	-	-
COc1cccc(NC(=O)Nc2ccc3c(c2)N(C)C(=O)CS3)c1	?	-	-	-	-	12µM
Cn1c(SCc2ccccc2Cl)nnc1-c1cnccn1	?	11.2µM	?	?	?	?
CCOc1ccc(Nc2cc(C)c3ccccc3n2)cc1	?	-	-	.	?	17µM
CCN(CC(=O)Nc1ccc2c(c1)OCCO2)C(=O)/C=C/c1ccc(OC)cc1OC	-	?	-	.	-	15µM
Cc1ccc(S(=O)(=O)N2CCCCC2)cc1NC(=O)Cc1c[nH]c2ccccc12	-	-	-	-	-	-
COc1cccc(NC(=O)CN(C)C(=O)c2cccc(S(=O)(=O)N3CC4(C)CC3CC(C)(C)C4)c2)c1 (configuration not stated)	?	-	.	.	.	.
Cc1[nH]nc2ncc(C(=O)c3cc(F)ccc3O)cc12	18µM	-	-	-	-	-
COCCCNC(=O)CN(CCc1ccccc1)S(=O)(=O)c1ccc(C)cc1	-	-	-	.	-	-
N#C/C(=C\c1cccc([N+](=O)[O-])c1)c1ccccn1	?	?	-	-	?	-
Cc1cnc(NC(=O)C2COc3ccccc3O2)s1 (configuration not stated)	?	?	0.1µM	10µM	0.316µM	0.675µM
Cc1ccc(-c2cc(C(=O)NCCc3ccccn3)c3ccccc3n2)c(C)c1	?	-	-	-	-	-
COc1cccc(C=Nc2cccc3c(=O)[nH][nH]c(=O)c23)c1O	?	?	-	-	-	0.601µM
CCOC(=O)C1(Cc2ccccc2C)CCCN(C(=O)CCc2cccnc2)C1 (configuration not stated)	-	-	-	.	-	?
CC(OC(=O)/C(C#N)=C/c1ccc(N(C)C)cc1)C(=O)N(C)Cc1ccccc1 (configuration not stated)	-	-	-	.	-	-
O=C(NCCc1ccccc1)c1cccc(Br)c1	?	?	3.5µM	.	2µM	21µM
COC(=O)Cc1c(C)c2cc3c(c(C)c2oc1=O)OCN(CCc1ccc(OC)cc1)C3	.	.	.	-	.	-
O=C(Nc1ccc(N2CCOCC2)cc1)Nc1ccc2nc(-c3ccco3)c(-c3ccco3)nc2c1	6.5µM	-	-	-	-	-
CC(CCc1ccccc1)NC(=O)c1ccccc1 (configuration not stated)	-	-	-	-	-	-
Cc1noc(C)c1COC(=O)CCCc1nc2ccccc2s1	-	-	-	-	-	-
SMILES	ELG1 repair inh	ELG1 genotox	NPC1 prom act	SMN2 splice up	Rab9 prom act	FLuc modulator
O=C(NCCc1ccccc1)c1cccc([N+](=O)[O-])c1	?	?	-	11µM	-	?
COc1ccc(CC(=O)NCCc2ccc(Cl)cc2Cl)cc1	-	-	-	-	-	-
COC(=O)c1ccccc1NC(=O)c1cn2c3c(ccc(Cl)c3c1=O)OC(C)C2 (configuration not stated)	.	.	.	.	.	-
Cc1ccc(CN(C(=O)COc2c(C)cccc2C)C2CCS(=O)(=O)C2)o1 (configuration not stated)	.	.	.	-	.	-
O=C(COc1ccc(C(=S)N2CCCC2)cc1)Nc1ccc(F)cc1	-	-	-	.	-	-
CCC(=O)NC(=S)Nc1cccc(NC(=O)CC)c1	-	-	-	-	-	-
CCCC(=O)Nc1ccc(NC(=O)c2cc3ccccc3o2)c(OC)c1	-	-	4µM	.	2.5µM	?
CCN(C(=O)c1cccc(Br)c1)c1ccccc1	-	-	-	-	-	-
